# Screening data as filed in PubChem BioAssay.
# This is a sample that favours compounds with a hit; in the whole collection about 11% have one here.
# BAZ2B block: BAZ2B (human) inhibition; AlphaScreen BAZ2B-H3K14Ac peptide displacement; Q9UIF8; 360,000 tested, 4.4% active; Potency, µM (series often up to 114 µM), usual class: inhibitors; further: nearly all actives have a fitted effect of over 60% in size
#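 In this displacement format the biotinylated H3(5-23) peptide acetylated at Lys14 serves as ligand at 50 nM, with BAZ2B at 50 nM in PBS pH 7.4 containing 0.01% Tween-20. Donor and acceptor beads are 10 ug/mL final.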
# JMJD2A Tudor: JMJD2A Tudor domain (human) inhibition; AlphaScreen JMJD2A-Tudor / H3K4me3 peptide binding; Potency, µM (series often up to 114 µM), actives largely listed as inhibitors; 390,000 tested, 4.4% active; AID 504339; further: nearly all actives have a fitted effect of over 50% in size
# HP1b chromo inh: HP1-beta chromodomain-methylated histone interaction inhibition. P83916. AlphaScreen HP1-beta / biotin-H3K9me3 peptide binding. Potency, µM (highest dose often 114 µM), actives largely listed as inhibitors. 390,000 tested, 0.56% active. AID 540317; further: nearly all actives have a fitted effect of over 70% in size
# Target sequence (P83916 whole entry, looked up): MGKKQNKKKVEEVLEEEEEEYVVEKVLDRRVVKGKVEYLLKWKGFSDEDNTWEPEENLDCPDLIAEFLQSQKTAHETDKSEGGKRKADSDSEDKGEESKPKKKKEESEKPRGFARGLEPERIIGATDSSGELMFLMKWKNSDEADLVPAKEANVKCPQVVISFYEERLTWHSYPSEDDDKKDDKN
#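 AlphaScreen: HP1-beta (50 nM) preformed 30 min with biotin-H3(1-18)K9me3 peptide (50 nM) in PBS pH 7.4, 0.01% Tween-20. Compound added for 30 min at RT, then streptavidin donor/nickel chelate acceptor beads (10 ug/mL) for 30 min.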
# L3MBTL1 inh: inhibitors of human L3MBTL1; AID 485360; Potency, µM (doses to about 57.1 µM), actives largely listed as inhibitors; 230,000 tested, 0.66% active; AlphaScreen L3MBTL1–H3K9me1 peptide binding; further: nearly all actives have a fitted effect of over 60% in size
#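 Displacement of a biotinylated histone H3(1-15) peptide monomethylated at Lys9 (75 nM) from L3MBTL1 (50 nM) was measured by AlphaScreen after a 30 min room-temperature compound incubation; cefsulodin titration served as intraplate control.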
# G9a inh: G9a (human) methyltransferase inhibition; Q96KQ7; G9a H3K9 monomethylation, AlphaScreen, 2 h; Potency, µM (titrated, usually from 102 µM), most hits filed as inhibitors; 350,000 tested, 8.8% active; AID 504332; further: nearly all actives have a fitted effect of over 75% in size
# Target sequence (Q96KQ7 913-1193 limits assumed): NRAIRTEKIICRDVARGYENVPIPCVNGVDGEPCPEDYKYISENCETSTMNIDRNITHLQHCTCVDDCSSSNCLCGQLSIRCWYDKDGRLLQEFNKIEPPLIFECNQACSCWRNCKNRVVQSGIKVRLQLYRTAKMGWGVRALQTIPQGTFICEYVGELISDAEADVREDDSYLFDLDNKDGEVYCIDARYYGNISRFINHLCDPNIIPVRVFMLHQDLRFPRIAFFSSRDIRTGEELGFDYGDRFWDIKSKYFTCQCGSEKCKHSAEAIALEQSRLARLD
#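 Methyltransferase reactions run at room temperature for 2 h (20 nM enzyme, 500 nM biotin-H3K9 peptide, 20 uM SAM) after a 15 min compound preincubation; product detected by AlphaScreen beads and anti-H3K9me1 antibody.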
# A number is an active result; . = inactive; ? = inconclusive; / = no result shown; ! = not confirmed by another sample; [ ] = remark or other dose. The call rests on the fitted dose curve; in most records, active means well fitted inhibition curve with a large enough effect; inconclusive means small, poorly fitted or top-dose-only effect; inactive means no such curve, though single readings can be large or run the other way.
SMILES,BAZ2B block,JMJD2A Tudor,HP1b chromo inh,L3MBTL1 inh,G9a inh
COc1ccc(CC(=O)Nc2sc3c(c2C(=O)Nc2c(C)cccc2C)CCCCC3)cc1,.,.,.,/,.
Cc1noc(C)c1COC(=O)c1cc2c3ccccc3n(C)c2s1,.,.,.,.,40µM
COc1ccc(NC(=S)NC(=NS(=O)(=O)c2ccc(Cl)cc2)c2ccccc2)cc1,/,.,?,.,/
Cc1cc(C(F)(F)F)nc(SCCN2CCOCC2)c1C#N,.,.,.,.,12.6µM
Cc1ccc(/C=C/C2=Cc3c(sc(NC(=O)CSc4n[nH]c(N)n4)c3C#N)C(C)(C)C2)o1,?,/,/,?,8.91µM
CCOc1ccc(CCNC(=O)CSc2n[nH]c(N)n2)cc1OCC,.,18µM,?,/,8.9µM
Cc1ccc(CSC2=Nc3ccccc3C3=NC(CCC(=O)N4CCN(c5ccccc5)CC4)C(=O)N23)cc1 (centres undefined),.,.,.,/,17.8µM
CCC(CC)C(=O)Nc1ccccc1C(=O)OCc1cc(=O)n2nc(C3CCCCC3)sc2n1,.,.,.,/,.
C=CCNC(=S)N1CCN(Cc2ccc3c(c2)OCO3)CC1,50.1µM,14.1µM,?,.[2.29 µM],.[0.501 µM]
CCOC(=O)c1cc(C#N)c(SCC(=O)Nc2ccc(C(C)=O)cc2)[nH]c1=O,.,.,.,.,?
O=[S+]([O-])(c1cc2ccccc2o1)N1CCN([S+](=O)([O-])c2c(F)cccc2F)CC1,/,.,/,/,/
COc1ccc(Cl)cc1NC(=O)CN1C(=O)COc2ccc(S(=O)(=O)NC3CCCC3)cc21,.,.,.,/,.
O=C1CC(c2ccc(Cl)cc2)CC(=O)C1CS(=O)(=O)c1ccccc1 (centres undefined),79µM,.[11.4 µM],.,/,4µM
CCOc1ccccc1CNS(=O)(=O)c1ccc(-c2coc(C)n2)cc1,.,?,.,/,.
O=C1N(Cc2cccnc2)C[C@@H]2C[C@@H](c3cccc(Oc4ccccc4)c3)N3CCC[C@@]123,?,.,.,.,13µM
O=C(COC(=O)c1ccc(S(=O)(=O)N2CCOCC2)cc1)Nc1ccccc1OC(F)F,/,.,.,.,/
COc1ccc(C2C(C(=O)c3ccc(C)o3)=C(O)C(=O)N2Cc2cccnc2)cc1 (centres undefined),.,35µM,.,/,50µM
O=C(C1=C(O)C(=O)N(CCCn2ccnc2)C1c1ccccc1)c1ccco1 (centres undefined),.,.,.,/,/
COc1ccc(C(Nc2ccccn2)c2ccc3ccc(C)nc3c2O)cc1C (centres undefined),?,?,.,/,8.9µM
CN1CCc2c(sc3c2C(=O)NC(c2cn(Cc4ccccc4)c4ccccc24)N3)C1 (centres undefined),45µM,40µM,?,.,?
O=C(CSc1ccccc1)NC1CCCCCC1,.,.,.,/,.
COc1ccccc1CN(C)CC(=O)Nc1cccc2ccccc12,.,.,.,/,50.1µM
COCCNC(=O)c1cc2c(=O)n3cccc(C)c3nc2n1C,.,.,.,.,28µM
Cc1ccc(C)c(N2CCN(S(=O)(=O)c3ccc4oc(=O)c5ncn(C)c5c4c3)CC2)c1,.,.,.,/,.
O=C(NCc1nnc(SCC(=O)N2CCC(Cc3ccccc3)CC2)o1)c1ccccc1F,.,.,.,.,44.7µM
SMILES,BAZ2B block,JMJD2A Tudor,HP1b chromo inh,L3MBTL1 inh,G9a inh
COC(=O)c1sccc1NC(=S)N1C(C)CCCC1C (centres undefined),.,.,.,/,10µM
CCN1CCN(CC(=O)Nc2cc(F)ccc2C)CC1,.,.[11.4 µM],.,/,.
S=c1[nH]nc(-c2ccc(Br)cc2)n1Cc1ccccc1,?,?,.,.,10µM
CCOc1ccc2nc3sc(C(=O)N4CCN(C)CC4)c(N)c3cc2c1,.,?,.,/,?
COc1ccc(O)c(/C=N/Nc2nc3ccccc3[nH]2)c1,.,.,.,.,?
Cc1cc(C)c(OCCCn2ccnc2)c(C)c1,?,.,.,.,.
CCOc1ccc(-c2nnc(-c3ccc(OC)cc3)o2)cc1,.,.,.,.,.
Cc1cccc(C)c1NC(=O)c1sccc1SCC#N,.,.,.,.,11µM
COC(=O)CS(=O)(=O)c1nnc([C@H](Cc2ccccc2)NC(=O)OC(C)(C)C)o1,.,79µM,.,.,?
CC(C)C[C@H](NC(=O)c1nc[nH]c1C(=O)NCCCCCN)C(=O)OCc1ccccc1,/,79µM,.,.,/
CCc1nn2cc(C(=O)c3cc(Cl)ccc3O)cnc2c1-c1ccc(F)cc1,?,50.1µM,?,.,44.7µM
O=C(CNC(=O)c1ccccc1)OCC(=O)c1cccc2ccccc12,/,.,.,/,/
O=c1[nH]c2cc3c(cc2cc1CN(Cc1ccccc1)Cc1nnnn1Cc1ccco1)OCCO3,/,?,.,?,25.1µM
CNC(=O)c1ccc(Nc2nc(-c3ccccc3)nc3ccccc23)cc1,.,.,.,/,50µM
COc1ccc(S(=O)(=O)Nc2cc(S(=O)(=O)c3ccccc3)c(O)c(C)c2C)cc1,.,.,.,/,.
Cc1nn(C(C)(C)C)c(OC(=O)c2c(F)cccc2F)c1Sc1ccccc1,.,.,.,/,.
O=C(NNc1c2ccccc2nc2ccccc12)c1ccc(Cl)cc1,?,.,.,/,35µM
COc1ccc(NS(=O)(=O)c2ccc(NC(=O)c3ccc(Br)cc3)cc2)nn1,.,.,.,.,.
CCn1c(COc2ccccc2)nnc1SCc1ccc(C#N)cc1,.,.,.,.,.
CCOc1ccccc1NC(=O)Cc1csc(COc2cccc(C)c2)n1,.,.,.,/,.
COc1ccc(-n2nc3c(N4CCCC(C(=O)NCc5ccccc5C)C4)nnc(C)c3c2C)cc1 (centres undefined),50µM,.,.,.,?
O=S(=O)(Nc1ccc(O)c(NS(=O)(=O)c2ccccc2)c1)c1ccccc1,?,63µM,.,/,0.32µM
CCOc1ccc2nc(NC(=S)NCc3ccccc3)sc2c1,.,.,?,/,7.1µM
CO[C@H]1C=CO[C@@]2(C)Oc3c(C)c(O)c4c(O)c(c(C=NN5CCN(C)CC5)c(O)c4c3C2=O)NC(=O)C(C)=CC=C[C@H](C)[C@H](O)[C@@H](C)[C@@H](O)[C@@H](C)[C@H](OC(C)=O)[C@@H]1C,45µM,?,.,.,?
COC(=O)CCC(NS(=O)(=O)OCC(Cl)(Cl)Cl)c1ccccc1 (centres undefined),.,.,.,.,/
SMILES,BAZ2B block,JMJD2A Tudor,HP1b chromo inh,L3MBTL1 inh,G9a inh
CCn1c(=O)c(=O)n(CC)c2cc(N3CCCCC3)c(NC(=O)c3ccccc3OC)cc21,.,.,.,/,.
Cc1ccc(S(=O)(=O)NN=C2C3CC4CC(C3)CC2C4)cc1[N+](=O)[O-],.,.,.,.,22µM
C/C(=N\NS(=O)(=O)c1ccc([N+](=O)[O-])cc1)c1cccs1,?,?,.,/,44.7µM
COc1ccc(NC(=S)N2CCC(NC(=O)c3ccco3)CC2)cc1,.,.,.,/,.
COc1ccc(Cn2nnnc2C(c2ccc(N(C)C)cc2)N2CCC(C(N)=O)CC2)cc1 (centres undefined),50µM,?,?,.,13µM
Cc1cnn(C(=O)c2cc(-c3ccccn3)nc3ccc(Cl)cc23)c1,56µM,.,.,.,?
CC(Sc1nc2sc3c(c2c(=O)n1-c1ccccc1)CCCC3)C(=O)O (centres undefined),.,.,.,.,/
